# Screening results from PubChem.
# Sampled rows, rich in hits. Any-hit rate of the full collection: about 3.6%.
# Pf apPOL inh: Pf-apPOL inhibitors, biochemical, fluorescence; AID 1794808, 2022; inhibition, % at 10 µM; Plasmodium falciparum apicoplast DNA polymerase (apPOL); hit rate 0.25% among 210,000; Recombinant Pf-apPOL, molecular beacon fluorescence, 1.5 h
# mHTT-CaM PPI inh: mutant huntingtin-calmodulin interaction inhibitors – biochemical, AlphaScreen, primary screen. inhibition, % at 15 µM. AlphaScreen His-mHTT/GST-CaM binding, luminescence. hit rate 3.6% among 190,000. P42858
# Hits are given with their value; i = inactive; nt = no result shown; ! = not active in a repeat. No stated cut-off is given here; in the data, active means inhibition above about 50%; inactive means the rest.
SMILES,Pf apPOL inh,mHTT-CaM PPI inh
COc1ccc([N+](=O)[O-])cc1C1=N/C(=C/c2ccc(F)cc2)C(=O)O1,i,i
COc1ccc(-c2c3c(=O)n(C)c(=O)n(C)c3cn2-c2ccccc2C)cc1,54.3,i
O=[N+]([O-])c1ccc(S(=O)(=O)N2CC3C4C=CC(C4)C3C2)cc1 (stereo not drawn),i,i
COC(=O)Cc1cc(OC)c(OC)cc1[N+](=O)[O-],i,i
CC1(C)C(C=C(Cl)Cl)C1C(=O)Nc1sc2c(c1C#N)CCCC2 (stereo not drawn),92,i
COCCn1c(CC2CCN(S(=O)(=O)c3cc(F)cc(F)c3)C2)nc2cccnc21 (stereo not drawn),i,i
O=C1C=C/C(=C/c2ccc(Br)o2)O1,nt,i
CN(C)c1ccc(C(=O)N2CCCN(c3cc(-c4ccccc4)[nH]n3)CC2)cc1,i,i
C=CCNC(=O)c1c[nH]c2ccc(S(=O)(=O)N(CC)c3ccc(F)cc3)cc2c1=O,i,i
Cc1ccccc1C(=O)Nc1ccc(N2CCCC2)cc1,i,i
Cc1ccc(CCNC(=O)c2c[nH]n3c(=O)c(Cc4ccccc4F)c(C)nc23)cc1,i,i
CC(C)C(=O)N1CCc2nc3cc(-c4ccccc4Cl)[nH]n3c(=O)c2C1,i,57.8
COc1ccc([C@H]2C[C@H](O)[C@@H](n3cc(COC(=O)c4ccccc4)nn3)CN2CC2CCCCC2)cc1,i,68.9
CC(=O)N1CCN(CC(=O)N2N=C(c3cccc(C)c3)CC2c2ccc(C)cc2)CC1 (stereo not drawn),i,82
COc1cc(C(CCN2CCOCC2)c2c(OC)cc(OC)c3c2OC(=O)CC3c2ccc(N(C)C)cc2)cc(OC)c1OC (stereo not drawn),i,74
CS(=O)(=O)N1CCN(c2ccc([N+](=O)[O-])c(NCc3ccccc3)c2)CC1,i,i
Cc1ccccc1C1=N/C(=C/c2ccc3c(c2)OCO3)C(=O)O1,i,i
O=C(NC1CCCCC1)c1cccn2c(=O)c3sccc3nc12,i,i
O=C(CSc1nnc(CNC(=O)c2c(F)cccc2Cl)o1)NCC1CCCO1 (stereo not drawn),i,i
COc1cc(C)nc(N(CC(C)C)S(=O)(=O)c2ccc(C)cc2)n1,i,i
COc1cc(CNc2ccc(F)c(Cl)c2)cc([N+](=O)[O-])c1O,i,i
CC1(C)CC(=O)C2=C(C1)Nc1ccccc1NC2c1ccccc1 (stereo not drawn),i,i
O=S(=O)(Cc1ccccc1)N1CCC(Nc2cccnc2)C1 (stereo not drawn),i,i
Nc1c(C(=O)O)cc(Br)c2c1C(=O)c1ccccc1C2=O,i,52
CCOc1ccccc1NC(=O)N1CCCC1c1ccc(C)cc1 (stereo not drawn),i,i
SMILES,Pf apPOL inh,mHTT-CaM PPI inh
CCN(CC)CC(O)Cn1c(C)c(C)c2ccccc21 (stereo not drawn),i,i
COc1ccc(NC(=O)c2ncn[nH]2)cc1,i,i
Cc1ccnc(Nc2ccc(N3CCN(C(=O)c4cnccn4)CC3)nn2)c1,i,90
O=C(c1ccc(OCC2CCCN(C(=O)C3CCCC3)C2)cc1)N1CCCCC1 (stereo not drawn),96,i
CCCC(=O)Nc1nnc(C2CC(=O)N(c3ccc(F)cc3)C2)o1 (stereo not drawn),i,i
Fc1ccccc1CN1CCc2nc(N3CCN(c4ccccc4)CC3)ncc2C1,i,i
COc1cc(C2(c3ccc(O)c(OC)c3)C(=O)Nc3c(C)cc(Br)cc32)ccc1O,i,59.6
Cc1c(Cl)cccc1NC(=O)C(=O)NCC(O)c1ccc(C(F)(F)F)cc1 (stereo not drawn),i,i
COc1ccc(CNC(=O)c2cc3c(n2C)CCN(Cc2cccc(F)c2)C3)cc1,i,i
O=C(Cc1cccs1)Nc1nnc(C2CC(=O)N(c3ccccc3)C2)o1 (stereo not drawn),i,59.5
CC(=O)NC(CCS(C)(=O)=O)C(=O)Nc1cccc(F)c1 (stereo not drawn),i,i
COc1ccc(OC)c(/C=c2\sc3nc(-c4ccc(Br)cc4)nn3c2=O)c1,i,i
O=C(C1CCCC1)N(CC1CCCO1)c1nc2ccccc2s1 (stereo not drawn),i,i
COc1ccccc1C(=O)N1CCC2(CC1)NC(=O)N(Cc1ccc(Cl)cc1)C2=O,i,i
CCC[C@H]1[C@@H](OC(=O)Oc2ccc([N+](=O)[O-])cc2)CC[C@@]23CCCN2C(=O)CCC[C@@H]13,i,58
Oc1c(Cl)cc(Cl)cc1CNc1ccc(F)c(F)c1,i,100
O=C(O)C1(NCc2ccccc2Cl)CCCCC1,i,i
Cn1c(C(=O)N2CCOCC2)cc2c1CCN(Cc1ccccc1)C2,i,i
O=C(O)c1ccc2c(c1)C1C=CCC1C(c1ccccc1[N+](=O)[O-])N2 (stereo not drawn),i,53
c1ccc(-c2nnc(-c3ccco3)c(-c3ccco3)n2)nc1,nt,99.8
COc1ccccc1NC(=O)c1c(NCc2cccnc2)sc2c1CCC(C)C2 (stereo not drawn),i,80.0
O=C(CN1CCN(C2c3ccccc3-c3ccccc32)CC1)Nc1ccc(F)cc1,i,i
COc1cc(OC)c2ccc(=O)oc2c1C(CCN1CCCC(C)C1)c1ccc2c(c1)OCO2 (stereo not drawn),i,i
O=c1nc(/C=C/c2cn[nH]c2-c2ccccc2)cc(C(F)(F)F)[nH]1,i,i
CCc1onc(C)c1C1CCCN1Cc1ccc(C)c(C)c1 (stereo not drawn),i,i
SMILES,Pf apPOL inh,mHTT-CaM PPI inh
COc1ccc(-c2nc3cccnc3n2C2CCN(C(=O)Nc3cccc(C)c3)C2)cc1 (stereo not drawn),i,62
Cc1cc(C)cc(C(=O)N2CCCC(C(=O)NCCC3=CCCCC3)C2)c1 (stereo not drawn),i,i
O=C(COc1ccccc1F)NCCn1nc(-c2ccco2)ccc1=O,i,i
CCCCNC(=O)c1c(Cl)nc(Cl)c([N+](=O)[O-])c1Cl,i,94.0
CCC(NS(=O)(=O)c1cc(Cl)ccc1OC)C12CC3CC(CC(C3)C1)C2 (stereo not drawn),i,i
COc1ccc(OC)c(NC(=O)CN(c2ccc(C(C)C)cc2)S(C)(=O)=O)c1,i,i
COc1ccc(Nc2nc(-c3cccc(NC(C)=O)c3)cs2)cc1,i,i
Brc1ccc(-c2nn3c(-c4ccccn4)nnc3s2)o1,nt,85
CN(C)S(=O)(=O)c1ccc(C(=O)NC(C)(C)CO)o1,i,100.1
Cc1ccc(CC(=O)Nc2nnc(C3CC(=O)N(c4ccccc4)C3)o2)cc1 (stereo not drawn),i,i
CC(C)CNC(=O)c1c2c(nc3ccccc13)CCCC2,i,i
Cc1cc(C)nc(Nc2ncc(O)n2-c2ccc(Cl)cc2)n1,51.9,i
N#Cc1c(NC(=O)CSc2sc3c(=O)[nH]c(=O)[nH]c3c2C#N)sc2c1CCCC2,nt,i
CCC(Sc1nnc2c(n1)[nH]c1ccccc12)C(=O)Nc1cccc(C(C)=O)c1 (stereo not drawn),i,64.8!
COc1ccc(C(=O)N2CCCC2C(=O)NCCc2csc(C)n2)cc1OC (stereo not drawn),i,i
Cc1cc(Br)ccc1NC(=O)c1ccc(Cl)cc1,i,i
O=C(Cc1ccccc1)N1CCc2c(nc3cc(-c4ccccc4Cl)[nH]n3c2=O)C1,i,i
COc1ccccc1N1CCN(C(=O)c2sc3cccc(F)c3c2OC)CC1,i,78.5
COc1ccc(OCC(=O)N2CCC(C(=O)NCCc3cscn3)CC2)cc1,i,i
CC(C(=O)NCc1ccccn1)N1CCN(c2ccccc2Cl)CC1 (stereo not drawn),i,75.0
Cc1ccc(C2CC(C(F)(F)F)n3nc(C(=O)Nc4cccc(CCC#N)c4)cc3N2)cc1 (stereo not drawn),i,i
